As a reminder, the AC50 is the concentration giving half of the maximal activity seen.

Results filed as inconclusive are left out. Activity calls are given as the source filed them. The calls were made as follows: active = hit-call score of the fitted dose curve at least 0.9, where 1 is the maximum; inconclusive = response in the unintended direction; inactive = score below 0.9.

One assay relates to Thyroperoxidase (TPO), gene 54314. Briefly: CCTE_Simmons_AUR_rTPO: CCTE's Amplex UltraRed Assay for Thyroperoxidase (TPO) Inhibition, Simmons Lab (AID 2283662).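 As to AC50: potency for loss of signal meaning inhibition of peroxidase activity.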 The essentials: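 Endpoint is decreased Amplex UltraRed fluorescence after a 30-min, 37C reaction of rat thyroid microsomes with 300 uM H2O2. Eight test concentrations (5 nM–87.5 uM final) in 0.5% DMSO, three biological replicates each.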
Take `CC(C)=CCCC(C)=CCCC(C)=CCO`: the compound was classed as inactive. Turning to `CCCCCCCCCCCCCOS(=O)(=O)O`, the concentration at half-maximal activity (AC50) was 42.6 µM (active). Take `Cc1ccc(O)c(C(C)(C)C)c1`: the AC50 was 20.6 µM (active). Same read-out and setting: with `CC(C)c1cccc(O)c1` the figure was 25.9 µM (active); with `O=c1cc(-c2ccccc2)oc2cc(O)cc(O)c12`, 23 µM (active); with `CCCCCCCCCCCCCCCC(=O)OC[C@H](O)[C@H]1OC(=O)C(O)=C1O`, 18.3 µM (active).

For `COc1ccc(O)cc1`, the half-maximal activity concentration (AC50) was 8.4 µM (active). In the case of `O=Nc1ccc(Nc2ccccc2)cc1`, the outcome was inactive. For `CN(C)c1ccc(O)c2c1C[C@H]1C[C@H]3[C@H](N(C)C)C(=O)C(C(N)=O)=C(O)[C@@]3(O)C(=O)C1=C2O`, the concentration at half-maximal activity (AC50) was 0.607 µM (active). Take `CSc1nc(NC2CC2)nc(NC(C)(C)C)n1`: the result was inactive.

Turning to `O=C(Cl)c1cccc(C(=O)Cl)c1`, the half-maximal activity concentration (AC50) was 7 µM (active).

Regarding `COc1cc(C(C)(C)C)c(O)c(C(C)(C)C)c1`, the half-maximal activity concentration (AC50) was 2.32 µM (active). Consider `Cc1ccc(C(C)C)cc1O`, for which the call was inactive.

On to `c1ccc2[nH]ccc2c1`, for which the AC50 was 1.14 µM (active). Still for that read-out and setting: the result for `CCCCc1ccc(N)cc1` reads 0.00854 µM (active). `c1ccc2c(c1)c1cccc3ccc4cccc2c4c31`: the compound was called inactive.

With `CC(C)=CCCC(C)CC=O` (configuration not stated), the call was inactive.

System in the next assay: not listed separately
Briefly: CCTE_Simmons_CellTiterGLO_HEK293T: Viability Assessment in CCTE's Assays for Thyroperoxidase (TPO) Inhibition, Simmons Lab (AID 2283665).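 As to AC50: cells exposed to compound for 24 h before readout; actives reduce ATP signal below DMSO vehicle meaning cytotoxicity.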 In short, it runs like this: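 ATP depletion measured in HEK293T cells after 24 h dosing (8 concentrations, 5 nM–87.5 uM final; DMSO 0.5%) using CellTiter-Glo luminescence; curves fit for loss of signal against DMSO baseline.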
For orientation: In ATP-based viability assays light output follows the ATP content of the culture.
Regarding `CC(C)=CCCC(C)=CCCC(C)=CCO`, the AC50 was 95 µM (active).

Take `CCCCCCCCCCCCCOS(=O)(=O)O`: the concentration at half-maximal activity (AC50) was 32.5 µM (active). Same read-out and setting: the result for `Cc1ccc(O)c(C(C)(C)C)c1` reads 65.6 µM (active). As for `CC(C)c1cccc(O)c1`, the result was inactive. The same measure, in the same setting: the result for `O=c1cc(-c2ccccc2)oc2cc(O)cc(O)c12` reads “inactive”.

As to `CCCCCCCCCCCCCCCC(=O)OC[C@H](O)[C@H]1OC(=O)C(O)=C1O`, the AC50 is 74.2 µM (active). On to `COc1ccc(O)cc1`, for which the AC50 is 34.2 µM (active). On the same count and under the same terms, the result for `O=Nc1ccc(Nc2ccccc2)cc1` reads 84 µM (active). Take `CSc1nc(NC2CC2)nc(NC(C)(C)C)n1`: the result was inactive. Same read-out and setting: the result for `O=C(Cl)c1cccc(C(=O)Cl)c1` reads “inactive”. For `COc1cc(C(C)(C)C)c(O)c(C(C)(C)C)c1`, the concentration at half-maximal activity (AC50) was 26.8 µM (active). For the compound `Cc1ccc(C(C)C)cc1O`, the outcome was inactive. For `c1ccc2[nH]ccc2c1`, the compound was called inactive. Turning to `CCCCc1ccc(N)cc1`, the AC50 is 17.4 µM (active). Take `CC(C)=CCCC(C)CC=O` (configuration not stated): the compound was called inactive.

The record behind these values is PubChem BioAssay (EPA / NIEHS).
